Experimental findings from PubChem BioAssay (NCI) are described below.

About 83,000 compounds went through this panel and 20% of them were active in at least one assay; those are over-represented in the sample as a whole.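 Assay: single dose, 48 h. Readout: percent growth (0 = no net growth; negative = cell death). Active: <10.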 Values without a mark were called inactive. Calls of active or inactive are those of the source.

Some test systems named below: SR leukemia; RPMI-8226 leukemia; OVCAR-8 ovarian; OVCAR-5 ovarian; OVCAR-4 ovarian; SK-OV-3 ovarian; IGROV1 ovarian; OVCAR-3 ovarian; HS 578T breast; NCI/ADR-RES ovarian; T-47D breast; BT-549 breast; MDA-MB-435 melanoma; SW-620 colon; MCF7 breast; HCT-116 colon; HCC-2998 colon; KM12 colon.
Common to all, as to assay: NCI-60 one-dose screen, 48 h (100 = growth as untreated, 0 = no growth, -100 = all killed)
Common to all, as to conditions: 10 µM

For the compound `COc1ccc(-c2ccc(-c3ccc(C(=N)N)c(F)c3)s2)cc1`, the growth with SR leukemia is -21.2% (active); in the assay with RPMI-8226 leukemia, -65.6% (active); with OVCAR-8 ovarian, -48.7% (active); in the assay on OVCAR-5 ovarian, -91.7% (active); with OVCAR-4 ovarian it was -67.9% (active); with SK-OV-3 ovarian it was -93.8% (active). The growth in the assay with IGROV1 ovarian was -62.7% (active); with OVCAR-3 ovarian, -96% (active); with HS 578T breast, -54.3% (active); in the assay with NCI/ADR-RES ovarian, -51.3% (active); with T-47D breast, -64% (active); in the assay on BT-549 breast it was -91.7% (active). The growth with MDA-MB-435 melanoma is -79.5% (active); with SW-620 colon it was -91% (active); in the assay with MCF7 breast, -70.6% (active); in the assay on HCT-116 colon, -82.6% (active); in the assay on HCC-2998 colon it was -83.9% (active); in the assay on KM12 colon, -94.9% (active).
Turning to `O=C(NC1CCCC1)c1ccc(N2CCC(NCc3cccc(C(F)(F)F)c3)CC2)cc1`, the growth in the assay on SR leukemia is 0.0064% (active); in the assay on RPMI-8226 leukemia, 71.3%; in the assay on OVCAR-8 ovarian, 95.2%; in the assay on OVCAR-5 ovarian it was 94.2%; in the assay on OVCAR-4 ovarian, 89.5%; with SK-OV-3 ovarian, 98.4%. Moreover, the growth in the assay on IGROV1 ovarian was 94.1%; in the assay with OVCAR-3 ovarian, 90.4%; with HS 578T breast, 96.1%; in the assay on NCI/ADR-RES ovarian, 88.3%; in the assay on T-47D breast, 83.2%; in the assay with BT-549 breast it was 89.3%. For the same compound, the growth is 105% with MDA-MB-435 melanoma; 97% in the assay with SW-620 colon; 95.8% in the assay with MCF7 breast; 86.5% with HCT-116 colon; 41.2% in the assay with HCC-2998 colon; 84.5% in the assay on KM12 colon.
Turning to `COC(=O)[C@]12CC[C@@H](C)[C@H](C)[C@@H]1C1=CC[C@@H]3[C@@]4(C)C[C@@H](O)[C@H](O)[C@@](C)(CO)[C@@H]4[C@H](O)C[C@@]3(C)[C@]1(C)CC2`, the growth with SR leukemia is -36.5% (active); with RPMI-8226 leukemia, -20.7% (active); in the assay on OVCAR-8 ovarian, -27.3% (active); in the assay on OVCAR-5 ovarian, -21.6% (active); in the assay on OVCAR-4 ovarian it was -11% (active); in the assay on SK-OV-3 ovarian, -33.1% (active). Also, the growth is -19.8% (active) with IGROV1 ovarian; -64.9% (active) in the assay on OVCAR-3 ovarian; -13% (active) in the assay with HS 578T breast; -22.8% (active) with NCI/ADR-RES ovarian; -47.1% (active) with T-47D breast; -66.1% (active) in the assay with BT-549 breast. Also, the growth in the assay on MDA-MB-435 melanoma is -66.9% (active); with SW-620 colon it was -54.1% (active); with MCF7 breast it was -24.3% (active); with HCT-116 colon it was -82.3% (active); with HCC-2998 colon, -89.2% (active); in the assay on KM12 colon, -74.2% (active).
As to `COc1cc([C@@H]2c3cc4c(cc3[C@H](SC(=N)N)[C@H]3COC(=O)[C@H]23)OCO4)cc(OC)c1OC`, the growth was 14.1% in the assay with SR leukemia; 8.62% (active) with RPMI-8226 leukemia; 23.5% with OVCAR-8 ovarian; 28.2% in the assay with OVCAR-5 ovarian; 54.7% with OVCAR-4 ovarian; -4.1% (active) with SK-OV-3 ovarian. Also, the growth in the assay with IGROV1 ovarian was -0.422% (active); in the assay with OVCAR-3 ovarian it was 1.61% (active); in the assay on HS 578T breast it was 34.2%; with NCI/ADR-RES ovarian, -0.709% (active); in the assay with T-47D breast, 58.6%; with BT-549 breast, 21.7%. Further, the growth with MDA-MB-435 melanoma was -31.1% (active); in the assay on SW-620 colon, 22.5%; with MCF7 breast, 14.4%; with HCT-116 colon, 0.571% (active); in the assay on HCC-2998 colon it was -1.43% (active); in the assay with KM12 colon, -0.331% (active).
`Brc1ccc(-c2cn3ccnc3c(-c3ccc(Br)cc3)n2)cc1`: the growth in the assay with SR leukemia was 13.4%; in the assay on RPMI-8226 leukemia, 58.3%; in the assay with OVCAR-8 ovarian, 51.6%; with OVCAR-5 ovarian it was 82.4%; in the assay with OVCAR-4 ovarian it was 62.2%; in the assay on SK-OV-3 ovarian it was 55.2%. For the same compound, the growth with IGROV1 ovarian is 55.8%; in the assay with OVCAR-3 ovarian, 31.9%; in the assay with HS 578T breast, 61.1%; with NCI/ADR-RES ovarian it was 19.7%; with T-47D breast, 37.2%; in the assay with BT-549 breast, 17.6%. For the same compound, the growth in the assay with MDA-MB-435 melanoma is 3.08% (active); in the assay on SW-620 colon it was 25.4%; in the assay on MCF7 breast, 22%; in the assay with HCT-116 colon it was 30%; with HCC-2998 colon it was 60.2%; with KM12 colon, 34.6%.
With `Cc1ccccc1[P+](Cc1ccccc1)(c1ccccc1)c1ccccc1`, the growth in the assay with SR leukemia was 2.45% (active); in the assay with RPMI-8226 leukemia, -27% (active); in the assay on OVCAR-8 ovarian it was 10%; with OVCAR-5 ovarian, 52%; in the assay with OVCAR-4 ovarian, 8.97% (active); with SK-OV-3 ovarian, 43.7%. For the same compound, the growth with IGROV1 ovarian is 14.3%; with OVCAR-3 ovarian, 26.4%; with HS 578T breast it was 54.4%; in the assay with NCI/ADR-RES ovarian, 104%; with T-47D breast, -3.4% (active); in the assay on BT-549 breast it was 10.3%. In addition, the growth in the assay with MDA-MB-435 melanoma is 1% (active); with SW-620 colon, 30%; in the assay on MCF7 breast it was 10.4%; in the assay with HCT-116 colon it was 12.7%; in the assay with HCC-2998 colon it was 16.5%; with KM12 colon it was 8.7% (active).
Regarding `COC(=O)C1(C(=O)OC)C2C(=O)C3C(C21)C3(C(=O)OC(C)(C)C)C(=O)OC(C)(C)C` (configuration not stated), the growth in the assay with SR leukemia was 113%; with RPMI-8226 leukemia it was 93.8%; in the assay with OVCAR-8 ovarian, 104%; with OVCAR-5 ovarian, 102%; in the assay on OVCAR-4 ovarian, 101%; with SK-OV-3 ovarian, 121%. Also, the growth in the assay on IGROV1 ovarian was 109%; in the assay on OVCAR-3 ovarian, 114%; in the assay on HS 578T breast, 97.9%; in the assay with NCI/ADR-RES ovarian, 104%; in the assay with T-47D breast it was 102%; in the assay with BT-549 breast, 101%. Besides, the growth with MDA-MB-435 melanoma is 99.9%; in the assay with SW-620 colon, 106%; in the assay with MCF7 breast, 103%; in the assay with HCT-116 colon it was 101%; in the assay with HCC-2998 colon, 112%; in the assay on KM12 colon it was 112%.
Turning to `O=C(COc1ccc(-c2nc3ccccc3[nH]2)cc1)N=Nc1c(O)[nH]c2ccccc12`, the growth in the assay on SR leukemia was 1.13% (active); with RPMI-8226 leukemia, 71.5%; with OVCAR-8 ovarian, 78.4%; in the assay with OVCAR-5 ovarian, 116%; in the assay on OVCAR-4 ovarian it was 15.5%; in the assay on SK-OV-3 ovarian, 105%. Moreover, the growth in the assay with IGROV1 ovarian was 99.5%; with OVCAR-3 ovarian, 62.5%; with HS 578T breast, 103%; in the assay with NCI/ADR-RES ovarian it was 108%; in the assay with T-47D breast, 59%; in the assay on BT-549 breast, 106%. Also, the growth was 69.8% in the assay on MDA-MB-435 melanoma; 85.6% with SW-620 colon; 42.5% in the assay with MCF7 breast; 40.9% in the assay on HCT-116 colon; 109% with HCC-2998 colon; 58.2% in the assay with KM12 colon.
For the compound `Fc1cc(-c2ncc(-c3cc(F)c(F)c(F)c3)c(NC3CCCCCC3)n2)cc(F)c1F`, the growth in the assay on SR leukemia was 95.9%; in the assay with RPMI-8226 leukemia it was 96.3%; in the assay on OVCAR-8 ovarian, 102%; in the assay with OVCAR-5 ovarian, 110%; in the assay on OVCAR-4 ovarian it was 89.1%; with SK-OV-3 ovarian, 115%. Further, the growth in the assay with IGROV1 ovarian was 110%; in the assay with OVCAR-3 ovarian, 110%; in the assay on HS 578T breast, 102%; in the assay on NCI/ADR-RES ovarian, 106%; in the assay on T-47D breast, 102%; in the assay with BT-549 breast, 103%. Also, the growth was 96.8% in the assay on MDA-MB-435 melanoma; 96.9% in the assay with SW-620 colon; 90.8% with MCF7 breast; 101% in the assay on HCT-116 colon; 127% in the assay with HCC-2998 colon; 101% in the assay on KM12 colon.
